# Source: the supplement of paper PMC3334620
# Whole data set: some 33,000 sequences, median “E-score (-0.5 to 0.5)” near -0.012, cut for the highest 2% near 0.27. Only a selection was taken, and the highest values are over-represented in it overall.
# Biological target: T1, Vhr1 (UniProt P40522)
# T1 sequence: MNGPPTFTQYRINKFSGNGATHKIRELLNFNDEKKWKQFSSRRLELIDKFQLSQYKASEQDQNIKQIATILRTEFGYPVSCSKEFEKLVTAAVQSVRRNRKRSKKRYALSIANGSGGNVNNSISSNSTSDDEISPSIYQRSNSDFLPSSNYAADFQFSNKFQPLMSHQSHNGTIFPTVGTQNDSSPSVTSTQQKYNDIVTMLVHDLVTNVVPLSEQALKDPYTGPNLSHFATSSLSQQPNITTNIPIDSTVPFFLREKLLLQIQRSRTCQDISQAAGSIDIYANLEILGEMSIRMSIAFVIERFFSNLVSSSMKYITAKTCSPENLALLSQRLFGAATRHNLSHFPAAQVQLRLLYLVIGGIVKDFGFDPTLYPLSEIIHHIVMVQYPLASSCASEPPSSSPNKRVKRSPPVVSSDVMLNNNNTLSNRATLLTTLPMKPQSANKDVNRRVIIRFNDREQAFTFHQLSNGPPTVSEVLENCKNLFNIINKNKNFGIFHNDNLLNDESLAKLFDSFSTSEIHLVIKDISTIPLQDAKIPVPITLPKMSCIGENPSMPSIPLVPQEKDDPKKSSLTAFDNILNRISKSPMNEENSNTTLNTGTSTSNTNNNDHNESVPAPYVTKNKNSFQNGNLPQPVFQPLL
# Experiment: PBM E-score (8-mer binding enrichment) (E-score (-0.5 to 0.5)); higher = stronger / more preferred TF binding
# Details: protein concentration: 200 nM; construct: GST-full length
# Protocol: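 Universal 'all 10-mer' protein binding microarrays (Agilent AMADID 015681) probed with GST-tagged S. cerevisiae TFs (full-length or DBD) made by in vitro transcription/translation (PURExpress), about 100-200 nM. Bound TF was detected with fluorescent anti-GST. Each ungapped 8-mer (which stands for itself and its reverse complement) is scored by the PBM enrichment score (E-score), a modified Wilcoxon-Mann-Whitney statistic from -0.5 to +0.5, computed with the Universal PBM Analysis Suite. Scale: above 0.35 generally sequence-specific binding.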
row,Sequence,PBM E-score
1,AACCTGAG,-0.0364
2,ACACTATA,0.152
3,ATGGAATA,0.117
4,AACTACTC,0.19
5,AGAAGCGA,-0.0198
6,CATGGGTA,0.27
7,CCAACGCC,-0.203
8,GGGACACC,-0.0207
9,ATCGCAAT,0.157
10,ACTATATA,0.274
11,AGTAATCA,0.303
12,GAATCAGA,0.319
13,AGCAAGGG,-0.0155
14,TCTCACCA,0.0878
15,CTGACTCC,0.47
16,AATCATAC,0.4
17,AACGAGTC,0.278
18,CCTAGTCA,0.309
19,ACCATGAT,0.219
20,CGTCAGGC,-0.213
21,GGCGCGCA,0.121
22,CGCGAGTC,0.355
23,ATCATTAG,0.148
24,AGTCATCG,0.44
25,CAGCTAGA,0.0392

row,Sequence,PBM E-score
1,AGGAGTAA,0.0927
2,GTCCTTAA,-0.00154
3,CAGATAAG,-0.0755
4,ATTAGTGG,0.141
5,TACCAAGA,0.0906
6,GCTTAGTA,-0.171
7,TACTACTA,0.208
8,AGAGTCTC,0.191
9,AGTAGTGA,0.106
10,CACACAGA,0.263
11,CACCCTGA,0.245
12,CCTATGAC,0.0237
13,AGATATGA,0.161
14,AGCACTGG,-0.0591
15,AGAGTCAG,0.399
16,AATCGATG,0.107
17,AGTAGTTC,0.108
18,GGACTACA,0.146
19,AGCAACTG,0.00583
20,CGACTCTA,0.225
21,TACAGTCA,0.294
22,ATACATAA,0.135
23,GGACTCAC,0.372
24,GGCCACTA,-0.00131
25,CGTCAGTA,0.02

row,Sequence,PBM E-score
1,ACAGAGTC,0.296
2,ATGGAGTC,0.433
3,CTACTCAG,0.153
4,AATGAGCC,-0.00477
5,GTGGGTCA,0.365
6,AGACATGG,0.192
7,ATCATGCG,0.283
8,CGTAGTCA,0.372
9,CCAGGGAG,0.09
10,AGAGTCCT,-0.17
11,AGTGTTGG,0.107
12,AGTAATCC,0.0334
13,GACCACGC,0.148
14,AACTCGCC,0.00825
15,CTACGCCC,0.0207
16,ACACACCG,0.223
17,CCGAATCC,0.0952
18,AGGGCTCA,0.0814
19,ACTGATTG,-0.00926
20,CACCCGCA,-0.0465
21,ATTATTGC,-0.0063
22,CCCGCGGC,0.272
23,TCTTTCCA,-0.157
24,CGTCATCA,0.0722
25,ACAGTGGA,-0.0091

row,Sequence,PBM E-score
1,CCCGACCC,0.123
2,GATCATCC,0.141
3,GGGCTTCA,-0.00484
4,CGATCCCG,0.0117
5,AAGTCAAG,-0.156
6,ACGCAGTC,0.169
7,CAGCAAGA,-0.0328
8,CTATGATC,0.112
9,GCCGTCTA,0.00852
10,ACCCACTC,0.282
11,AGTCCACT,-0.158
12,GTCCGGAC,0.273
13,GGGAACCA,0.176
14,TGACTCCA,0.48
15,ACACAGCG,0.312
16,CACAGCCC,-0.0755
17,CTCACTGC,-0.102
18,CGCGGCTA,-0.0223
19,ACTATGTA,0.207
20,ATGCTCAG,0.141
21,CAGAACAG,0.066
22,ACCCACCG,0.256
23,AAGAGTCA,0.422
24,GACTATCA,0.0818
25,CGGTCACC,0.0171

row,Sequence,PBM E-score
1,CACCTAGA,-0.0265
2,CATACTAG,0.238
3,CATCATCA,-0.0217
4,CACATGAC,0.272
5,AGATGACC,-0.0573
6,ACTGATTA,0.147
7,CATTCGCG,0.279
8,ATCCAGGG,-0.0888
9,CCATGCGA,0.0318
10,CACGCGTA,-0.0315
11,ACCTCACG,-0.0286
12,GATTCAGA,0.305
13,GTGCGAAC,-0.037
14,CGATAGGA,0.129
15,CCTCACCC,0.0394
16,GGAAGTCA,0.282
17,TGCTCAAA,-0.193
18,GCAGCTCA,-0.254
19,ATAGGCCG,-0.229
20,AATCACAC,0.316
21,ACTCTACA,0.0564
22,ACGTTGCA,-0.0853
23,AACTCAGC,-0.023
24,AAAGACGC,-0.154
25,ACACAGAC,0.25

row,Sequence,PBM E-score
1,ATGAGTAC,0.347
2,AGGAGGGG,0.284
3,TATAGTCA,0.318
4,GTAGGCGA,0.097
5,CATCATCG,0.16
6,CATACTCC,0.125
7,CACGCAGG,-0.0242
8,CTTTGGCC,-0.254
9,GCCTCAAA,-0.0409
10,TCATGAGA,0.101
11,CGCGACCC,0.153
12,TGACAGCA,0.127
13,CTTGAGGC,-0.174
14,ATCTTCTG,-0.113
15,CGTTTCGC,-0.0307
16,ACTCATGG,0.317
17,CAAGTTCC,-0.216
18,CGTGACCC,0.141
19,ACTCATCA,0.32
20,AGACTAAA,0.0442
21,GGAAGTCC,-0.212
22,AGTCAGTA,0.323
23,GACTCGTA,0.327
24,GTGTGAGA,0.0943
25,GGAGTCTA,0.0135

row,Sequence,PBM E-score
1,CAGGACAC,0.135
2,GCTATATA,0.0669
3,CGAGCTCA,0.144
4,ATAATACG,0.0457
5,TGGTCACA,0.035
6,CCTGACTA,0.391
7,GCTGCCAA,-0.0372
8,CGGAACCA,0.343
9,AAACGACA,0.138
10,ACCCCACC,0.385
11,TAAAGGCA,-0.226
12,ACTCCACA,0.277
13,CAGTCAGG,0.175
14,GTTTCCTA,-0.206
15,AATGGTTC,0.212
16,ATGTGCGC,-0.0331
17,CACGAGTC,0.324
18,GCACACCC,0.139
19,ACGAGTCT,0.0718
20,ATATCTGC,0.104
21,ATGAGTTG,0.173
22,AGGCAGCC,-0.0232
